# AmpC det inh: AmpC beta-lactamase inhibition, detergent assay | P00811 | purified AmpC, nitrocefin hydrolysis with detergent | Potency, µM (titrated, usually from 28.7 µM), without a hit: at the top dose activity change, negative = inhibition | actives 0.09% (n = 71,000); active = well fitted curve in the direction sought with a large enough effect; inconclusive = small, poorly fitted or top-dose-only effect; also: % is scaled to controls: 0 for no effect and ±100 for the full control effect
# Target sequence (P00811 whole entry, looked up): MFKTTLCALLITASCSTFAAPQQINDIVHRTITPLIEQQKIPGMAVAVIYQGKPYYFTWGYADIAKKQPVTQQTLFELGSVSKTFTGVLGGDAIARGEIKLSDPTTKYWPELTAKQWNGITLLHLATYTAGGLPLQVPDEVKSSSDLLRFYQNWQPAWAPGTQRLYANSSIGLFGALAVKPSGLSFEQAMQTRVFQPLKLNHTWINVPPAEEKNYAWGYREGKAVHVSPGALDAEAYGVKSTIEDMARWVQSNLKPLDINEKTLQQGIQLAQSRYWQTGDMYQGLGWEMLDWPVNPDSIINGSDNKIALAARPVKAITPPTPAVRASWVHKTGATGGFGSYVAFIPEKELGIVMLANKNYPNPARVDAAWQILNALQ
#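 E. coli AmpC (5.3 nM) in 20 mM phosphate pH 7.0 with 0.01% Triton X-100, preincubated 15 min RT with compound; nitrocefin (2 uL of 800 uM stock) hydrolysis followed by 480 nm absorbance every 20 s over 4 min.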
# Prx2 Sm inh: inhibitors of Schistosoma mansoni peroxiredoxin 2; actives 0.07% (n = 65,000); Potency, µM; S. mansoni Prx2 activity coupled to TGR/GSH (TGR is thioredoxin glutathione reductase), NADPH fluorescence loss, qHTS
#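 Enzyme mix: 100 uM NADPH, 25 nM TGR, 700 uM GSH, 50 nM Prx2 in 100 mM phosphate pH 7.4, 10 mM EDTA, 0.01% Tween-20. 15 min RT with compound; NADPH/GSH added, H2O2 starts reaction; NADPH fluorescence read 8 min.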
# Anthrax LT inh: inhibitors of anthrax lethal toxin internalization; Cells, anthrax lethal toxin internalization, FRET ratio (460/530); actives 0.67% (n = 70,000); Potency, µM (titrated, usually from 40 µM), without a hit: at the top dose activity change, negative = inhibition, usual class: inhibitors; also: % is scaled to controls: 0 for no effect and ±100 for the full control effect; nearly all actives have a fitted effect of over 50% in size
# AmpC inh no det: AmpC beta-lactamase inhibition, detergent-free assay | AmpC nitrocefin hydrolysis, absorbance 480 nm, no detergent | Potency, µM (doses to about 28.7 µM), inactives show at the highest dose activity change, negative = inhibition | AID 585 | actives 1.8% (n = 71,000); also: % of control where 0% means no effect
#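 Enzyme, pH 7.0 phosphate. Compound titrations were pre-incubated with AmpC for 15 min at room temperature before nitrocefin (stock 800 uM) addition; product formation was recorded at 480 nm every 20 s for 4 min.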
# Numbers without * were called inactive; ? = inconclusive; . = no result given; [ ] = dose if it differs, or a comment. Shown are actives, neighbours in structure and some others; about 2.4% of the full set was active somewhere. Unless noted, calls follow the shape of the full dose curve. Potency is read from the fitted curve at half-maximal effect.
SMILES,AmpC det inh,Prx2 Sm inh,Anthrax LT inh,AmpC inh no det
COc1ccc(C2CC(=O)N3CN(c4ccccc4F)CSC3=C2C#N)cc1OC (configuration not stated),13.3%,>57,9.7%,0.6%
CCCCNc1nc(N(C)c2ccccc2)nc(-n2ccnc2)n1,-2.9%,>57,12.6µM*,28.2%
CCOC(=O)C1CCCN(c2c(N3CCN(c4ccccn4)CC3)c(=O)c2=O)C1 (configuration not stated),11.0%,>57,1.1%,3.98µM*[single pt active]
O=c1[nH]cc(CS(=O)(=O)Cc2c[nH]c(=O)[nH]c2=O)c(=O)[nH]1,-2.7%[5.75 µM],>57,-12.7%[8 µM],13.0%[5.75 µM]
Oc1c(Cl)ccc(Cl)c1Cl,7.2%,.,0.4%,-6.0%
COc1ccc2[nH]cc(CCNc3nc(-c4ccc(N(C)C)cc4)nc4ccccc34)c2c1,-5.6%,>57,?,?
CCOC(=O)CN1C(=O)C(=O)c2cccc(C)c21,7.6%,>57,-9.6%,3.98µM*[single pt active]
CCOc1ccc(NC(=O)CSc2nnc(Cn3c(=O)sc4ccccc43)n2C)cc1,25.0%,>57,-3.9%,3.98µM*[single pt active]
Cn1cc(C(=O)c2ccc(Cl)cc2)cc1-c1nc2ccccc2n1C,18.1%,>57,12.6µM*,35.0%
CN(CC(=O)Nc1ccc(Cl)cc1)S(=O)(=O)c1cccc2cccnc12,9.0%,>57,7.94µM*,-12.8%
COc1cccc(-c2nn(C)c3sc(C(=O)N4CCN(c5ccccn5)CC4)cc23)c1,-2.9%,>57,10µM*,97.0%
O=C(Cn1nc(Cc2cccnc2)c2ccccc2c1=O)Nc1ccc2c(c1)OCO2,14.0%,>57,-16.7%,3.98µM*[single pt active]
Cc1cc(Cc2cc(C)c(N)cc2N)c(N)cc1N,-5.4%[5.75 µM],>57,4.4%[8 µM],3.0%[5.75 µM]
CC[C@]1(O)C[C@H]2CN(CCc3c([nH]c4ccccc34)[C@](C(=O)OC)(c3cc4c(cc3OC)N(C=O)[C@H]3[C@@](O)(C(=O)OC)[C@H](OC(C)=O)[C@@]5(CC)C=CCN6CC[C@]43[C@H]65)C2)C1,-0.7%,>25.6,?,161.3%
O=C1[C@@H]2[C@@H]3C=C[C@H]([C@@H]2C(=O)N1CN1CCSCC1)[C@@H]1[C@@H]2C(=O)N(CN4CCSCC4)C(=O)[C@@H]2[C@H]31,-0.8%[5.75 µM],>11.4,-4.9%[8 µM],7.8%[5.75 µM]
O=C(Nc1cccc(-c2nnc(-c3ccccc3)o2)c1)c1ccc(Br)o1,0.2%,?,10µM*,51.8%
CCOC(=O)c1cnc2c(C)c(Cl)ccc2c1N1CCOCC1,13.9%,>57,-0.4%,3.98µM*[single pt active]
CCN1CCN(C(=O)c2cc3c(s2)-c2ccccc2S(=O)(=O)C3)CC1,15.1%,>57,-13.7%,3.98µM*[single pt active]
CC1=C(C(=O)O)N2C(=O)[C@@H](NC(=O)[C@@H](N)c3ccccc3)[C@@H]2SC1,-1.9%[12.8 µM],.,1.3%[3.58 µM],-17.4%[12.8 µM]
CSc1ccc2c(c1)N(CC[C@H]1CCCCN1C)c1ccccc1S2,0.8%[12.8 µM],>57,10µM*,68.5%[12.8 µM]
Cc1ccccc1N1C(=O)c2sc3nc4c(c(=O)n3c2C1=O)CCC4,11.0%,.,12.6µM*,-16.8%
COc1ccc(CNC(=O)C(c2cccs2)N(C(=O)c2csnn2)C2CC2)cc1 (configuration not stated),-4.1%,>57,7.94µM*,18.2%
C[N+](C)(C)/N=C\c1ccc(O)c(O)c1,-3.3%[5.75 µM],>57,?,6.0%[5.75 µM]
CCOC(=O)C1CCCN(C(=O)Cn2nc(Cc3cccnc3)c3ccccc3c2=O)C1 (configuration not stated),12.1%,>57,2.0%,3.16µM*[single pt active]
NC(=O)c1ncn([C@@H]2O[C@@H](CO)[C@@H](O)[C@H]2O)n1,-2.6%,?,.,7.9%
SMILES,AmpC det inh,Prx2 Sm inh,Anthrax LT inh,AmpC inh no det
O=C(Nc1cccc(Br)c1)c1cc2ccccc2o1,-2.7%,.,5.01µM*,-3.8%
ICCc1ccccc1,29.8%,.,22.9%,-9.9%
CCOC(=O)C1CCN(c2c(NCc3ccc(C(=O)O)cc3)c(=O)c2=O)CC1,15.4%,>57,-4.7%,4.1%
CCOC(=O)c1ccc(NC(=O)Nc2ccc(S(N)(=O)=O)cc2)cc1,-4.3%,>57,.,-20.2%
COc1cccc(Nc2cc(C)nc3ccccc23)c1,0.2%,>57,-10.7%,3.2%
O=C(Cn1c(-c2ccccc2)noc1=O)Nc1ccc(N2CCCCCC2)cc1,-2.3%,>57,?,12.6µM*
Cc1cccc(N2CCN(C(=O)C3CCN(c4nnc(-n5cccc5)s4)CC3)CC2C)c1 (configuration not stated),4.9%,>57,7.94µM*,104.9%

# Source: PubChem BioAssay (National Center for Advancing Translational Sciences (NCATS))
